Sfp inh = Sfp phosphopantetheinyl transferase inhibition | Q9F4F7 | AID 1490 | Biochemical Sfp PPTase activity, qHTS | actives 3.5% (n = 310,000) | Potency, µM, for the others: largest response in the series, negative = inhibition, actives largely listed as inhibitors;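 note: the enzyme is Sfp with the accession as filed and its product quenches rhodamine fluorescence; 0% = enzyme reaction without inhibitor and -100% = no enzyme wells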
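With Hepes-Na pH 7.6 buffer containing 10 mM MgCl2, Sfp (15 nM) modified BHQ-2-YbbR (12.5 uM) using rhodamine-CoA (5 uM). Two reads 30 minutes apart at 525/598 nm yielded each well's rate.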
ALOX12 inh = blocks human arachidonate 12S-lipoxygenase | actives 1.1% (n = 580,000) | Potency, µM (doses to about 108 µM), without a hit: top-dose activity change, negative = inhibition, usual class: inhibitors | AID 1671190 | purified 12hLO, xylenol orange hydroperoxide absorbance; note: % is set by controls: 0 for no effect and ±100 for the full control effect
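Purified human 12hLO (150 nM final) in 25 mM Hepes, 0.01% Triton X-100, pH 7.0 was preincubated 15 min at room temperature with compound. Then 40 uM arachidonic acid was added, 30 min. Hydroperoxide was read by Fe-XO absorbance ratio 573/405 nm.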
VDR inh = vitamin D3 receptor (human) inhibition. P11473. actives 0.93% (n = 400,000). Potency, µM, without a hit: max response, negative = inhibition, actives largely listed as inhibitors. VDR-SRC2-3 peptide fluorescence polarization, 2 h; note: % is set by controls: 0 for no effect and ±100 for the full control effect
Target sequence (P11473 whole entry, looked up): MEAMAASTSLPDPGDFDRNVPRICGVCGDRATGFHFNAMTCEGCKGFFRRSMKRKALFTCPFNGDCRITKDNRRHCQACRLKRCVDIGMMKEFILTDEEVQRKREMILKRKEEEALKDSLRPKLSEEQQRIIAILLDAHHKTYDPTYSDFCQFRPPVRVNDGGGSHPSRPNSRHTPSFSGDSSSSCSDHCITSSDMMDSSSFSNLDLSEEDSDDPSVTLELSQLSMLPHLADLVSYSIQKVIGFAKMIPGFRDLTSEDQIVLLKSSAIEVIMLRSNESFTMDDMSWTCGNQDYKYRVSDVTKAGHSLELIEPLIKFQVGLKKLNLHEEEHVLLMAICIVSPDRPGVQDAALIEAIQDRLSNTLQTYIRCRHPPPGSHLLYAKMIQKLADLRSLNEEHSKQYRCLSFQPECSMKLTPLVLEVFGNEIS
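Fluorescence polarization assay measuring small-molecule disruption of VDR binding to the coregulator peptide SRC2-3. Compounds were pin-transferred (23 nl) into the reagent mix and incubated 2 h at room temperature before reading.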
G9a inh = inhibitors of human histone lysine methyltransferase G9a | Potency, µM (highest dose often 102 µM), for inactives: at the top dose activity, negative = inhibition, most hits filed as inhibitors | Q96KQ7 | actives 8.8% (n = 350,000) | AID 504332 | G9a H3K9 monomethylation, AlphaScreen, 2 h; note: % is set by controls: 0 for no effect and ±100 for the full control effect; nearly all actives have a fitted effect of over 75% in size
Target sequence (Q96KQ7 913-1193 limits assumed): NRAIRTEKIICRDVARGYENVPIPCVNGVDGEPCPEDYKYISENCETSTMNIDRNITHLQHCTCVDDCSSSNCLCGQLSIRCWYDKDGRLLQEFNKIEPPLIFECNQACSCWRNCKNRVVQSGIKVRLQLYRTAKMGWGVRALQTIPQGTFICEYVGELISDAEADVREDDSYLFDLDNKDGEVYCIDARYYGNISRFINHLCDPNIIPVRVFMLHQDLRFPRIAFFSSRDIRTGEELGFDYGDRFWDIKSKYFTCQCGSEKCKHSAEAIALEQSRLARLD
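Step 1: enzyme (final 20 nM) with compound, 15 min RT. Step 2: substrate peptide 500 nM and SAM 20 uM, 2 h RT. Step 3: anti-H3K9me1 antibody and AlphaScreen beads, 10 min, then plate read.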
GRP78 ERSR act = inducers of ER stress response in human glioma cells. Potency, µM, inactives show top-dose activation, most hits filed as activators. actives 0.02% (n = 420,000). U87-MG GRP78 promoter luciferase reporter, 16 h; note: series mostly up to about 76 µM; % of control where 0% means no effect; nearly all actives have a fitted effect of over 35% in size
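ERSR induction read as luciferase luminescence (Bright-Glo, 10 min at room temperature) in stably transfected human U87-MG glioma cells exposed to compounds for 16 h, using GRP78 as sensor.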
* hit, by the source's call; ? = inconclusive; nt = no result given; ! = a repeat was not active; [ ] = dose if it differs, or a comment. This is one part of a sample in which hits are shown more often than they occur. Calls come from the whole dose curve; as a rule, active = well fitted curve in the direction sought with a large enough effect; inconclusive = small, poorly fitted or top-dose-only effect, or another doubt; inactive = no such curve, though single readings can be large; an effect the other way counts as inactive or inconclusive. Potency is the fitted concentration of half-maximal effect.

SMILES | Sfp inh | ALOX12 inh | VDR inh | G9a inh | GRP78 ERSR act
CN(N)N=Nc1nc2c([nH]1)c(=O)n(C)c(=O)n2C | 18µM* | ? | -17% | 2.2µM* | -1%
CC(C)CN1Cc2ccccc2-n2ccnc2C12CCN(C(=O)c1ccn[nH]1)CC2 | nt | -1% | nt | nt | nt
COc1ccccc1-n1c(O)c(/C=N/NC(=S)Nc2ccccc2)c(=O)[nH]c1=S | 10µM* | -22% | ? | nt | 4%
COc1ccc(-c2cc([C@H]3CN4CC[C@H]3C[C@@H]4CNC(=O)c3ccc4c(c3)OCO4)n(C)n2)cc1 | nt | 11% | nt | nt | nt
CCNC(=O)NC[C@H]1C[C@@H]2CCN1C[C@@H]2c1cc(-c2ccccc2)nn1C | nt | 18%[176 µM] | nt | nt | nt
O=[N+]([O-])c1ccc(O[C@@H]2O[C@H](CO)[C@@H](O)[C@H](O)[C@H]2F)c([N+](=O)[O-])c1 | nt | nt | 2% | 24µM*! | -1%
C=C[C@H]1CN2CC[C@H]1C[C@@H]2CNCc1ccc(-c2ccccc2)cc1 | nt | -15%[176 µM] | nt | nt | nt
CCN1CCN(c2ccc(N)c(C)c2)CC1 | 10% | 380% | -1% | 45µM* | -4%
C/C(=N\Nc1cccc2ccccc12)c1c(O)n(Cc2ccccc2)c(=O)[nH]c1=O | ? | -30% | -15% | 1.6µM* | 2%
CC12CN3CC(C)(C[N+](C)(C3)C1)C2=O | nt | -64% | nt | nt | nt
O=C(O)c1cc(Oc2ccc([N+](=O)[O-])cc2)cc(Oc2ccc([N+](=O)[O-])cc2)c1 | 5% | 49% | 45µM* | nt | 3%
O=C(O)COc1ccc(Cl)cc1Cl | 21% | 15% | -19% | nt | 3%
CC(=O)OC1CC[C@@]2(C)C3CC(=O)[C@]4(C)C(C(C)=O)=CCC4C3CC[C@H]2C1 (stereo partly drawn) | -9% | nt | 2µM* | nt | -5%
CCOc1ccc2nc(N=Nc3c(O)[nH]c(=O)[nH]c3=O)sc2c1 | 10% | -28% | -21% | nt | 0%
CN1CC[C@@]2(C)c3cc(O)ccc3N(C)C12 (stereo partly drawn) | nt | nt | ? | 9.5µM* | -15%
COc1cc(CNCCc2ccc3c(c2)OCO3)ccc1O | 5% | ? | -4% | 0%[0.501 µM] | 1%
CCCN(CCC)[C@@H]1CCc2c(F)ccc(O)c2C1 | nt | nt | nt | 50µM* | nt
Cc1ccccc1NC1=NCC(C)S1 (stereo not drawn) | 18% | 19% | -8% | 17%[59 µM] | -2%
CC1(C)S[C@H]2[C@@H](N)C(=O)N2[C@H]1C(=O)O | 56µM* | nt | 0% | nt | 0%
O=C1NC(=S)N(c2ccccc2)C(=O)C1C(c1ccncc1)C1C(=O)NC(=S)N(c2ccccc2)C1=O (stereo not drawn) | ? | -16% | -8% | 45µM* | -2%
O=C(c1ccc2nc(-c3ccco3)c(-c3ccco3)nc2c1)N1CCC2(CC1)OCCO2 | 8.9µM* | nt | ? | ? | -6%
Cc1ccccc1-n1c(O)c(C(c2ccncc2)c2c(O)n(-c3ccccc3C)c(=O)[nH]c2=O)c(=O)[nH]c1=O | -22% | 1% | ? | 25µM* | -4%
S=C=Nc1cccc(C2(N3CCCCC3)CCCCC2)c1 | -7% | -12% | -2% | 14µM* | -4%
CCOP(=O)(Cc1ccc(C(=O)CC)o1)OCC | 16% | -4% | 18% | -2% | -3%
N#C/C(=C\c1ccccc1)C(=O)Nc1ccc(Br)cc1C(=O)c1ccccc1 | nt | 4% | nt | nt | nt
SMILES | Sfp inh | ALOX12 inh | VDR inh | G9a inh | GRP78 ERSR act
COc1cc2c(cc1-c1cnn(C)c1)NC(=O)C21CCN(C(C)=O)CC1 | nt | 27%[176 µM] | nt | nt | nt
Cc1c(C(=O)c2cccc3ccccc23)c2cccc3c2n1[C@H](CN1CCOCC1)CO3 | 23% | ? | ? | 11µM*! | ?
CCCCOP(=O)(c1ccc(N(C)C)cc1)C(Nc1ccccc1)c1ccccc1 (stereo not drawn) | -23% | -28% | -6% | 45µM* | -5%
O=c1[nH]c(=O)n(Cc2ccccc2)c(O)c1/C=N/NCCO | -16% | 351% | 7% | 50µM* | -1%
CCCN1CCO[C@@H]2c3cc(O)ccc3OC[C@@H]21 | 56µM* | ? | 2% | nt | -1%
Cc1cc(C)cc(N2C(=O)NC(=O)/C(=C\c3cccn3-c3ccccc3)C2=O)c1 | -4% | -22% | -8% | ? | -13%
O=C(/C=C/c1ccccc1)NC(NC(=S)Nc1cccc2cccnc12)C(Cl)(Cl)Cl (stereo not drawn) | 23% | 0% | 1% | 14µM* | -4%
O=CC1=C(N2CCOCC2)/C(=C\c2ccccc2)CC1 | -2% | -7% | -13% | 40µM* | 12%
CCNC(=O)N1[C@H]2CC[C@@H]1c1cnc(-c3ccc(F)cc3)nc1C2 | nt | 1% | nt | nt | nt
CNC(=O)Oc1ccccc1OC(C)C | 12% | 1% | -13% | nt | -4%
COc1ccc(OCC(=O)N2CCN(C(C)C)CC2)cc1 | -19% | -14% | 11% | 10µM* | -6%
O=C(NC1CCCCC1)Oc1cc2oc(=O)sc2cc1Cl | 3.5µM* | ? | 32µM* | 40µM* | 2%
CN(C(=O)CCl)C1CCCCC1 | nt | -14% | nt | nt | nt
CCC(=NCCc1c[nH]c2ccccc12)c1c(O)n(C)c(=O)n(C)c1=O | 8% | -27% | 11% | ? | 2%
CCOC(=O)C1(c2ccccc2)Oc2ccccc2C(c2ccc(OC)cc2)=C1C(=O)OC (stereo not drawn) | -8% | -51% | -14% | 22µM* | 2%
Cc1nc(-c2cccs2)cc([C@H]2CN3CC[C@H]2C[C@@H]3CNS(=O)(=O)c2ccccc2)n1 | nt | 8% | nt | nt | nt
Cn1nc(C2CCCC2)cc1[C@H]1CN2CC[C@H]1C[C@@H]2CNC(=O)c1ccc2c(c1)OCO2 | nt | -10% | nt | nt | nt
Cc1cccc(C(O)(C(=O)NNC(=O)CN2CCN(C)CC2)c2cccc(C)c2)c1 | 5% | 1% | 6% | 71µM* | 0%
COC(=O)c1c(C)n(Cc2ccccc2)c2ccc(O)cc12 | 50µM* | 16µM*! | -2% | 8.9µM* | 1%
Cc1ccc(/C=C2\C(=O)NC(=O)N(CC3CCCO3)C2=O)s1 (stereo not drawn) | ? | ? | ? | ? | 1%
CC(C)CN1Cc2ccccc2-n2ccnc2C12CCN(C(=O)c1cccs1)CC2 | nt | 17% | nt | nt | nt
NC(Cc1ccccc1)c1nc2ccccc2[nH]1 (stereo not drawn) | -9% | 1% | -10% | ? | 0%
C[n+]1cccc(C(=O)NCC2CCCO2)c1 (stereo not drawn) | -2% | 16µM* | 5% | ? | -2%
COc1ccc(OCC(=O)N2CCN(Cc3ccc(SC)cc3)CC2)cc1 | 13% | ? | -25% | 2.2µM* | 0%
COc1ccc(/C=C2\C(=O)NC(=O)N(Cc3ccccc3)C2=O)c(OC)c1OC | 35µM* | ? | ? | nt | 1%
SMILES | Sfp inh | ALOX12 inh | VDR inh | G9a inh | GRP78 ERSR act
O=C(NC(=S)N1C[C@H]2C[C@H](C1)c1cccc(=O)n1C2)c1ccc(Cl)cc1Cl | -6% | -26% | -11% | 40µM* | 0%
C[C@@H]1CC2(CCCC[N+]2(C)C)C[C@H]1C | 18% | ? | -11% | 11µM* | -7%
Cc1cc(CN2CC3ON=C(C(=O)O)C3C2)cc(C)n1 (stereo not drawn) | nt | 5%[12.5 µM] | nt | nt | nt
O=C(COc1ccc(Cl)cc1)N1CCN(Cc2ccccc2)CC1 | 3% | -4% | 5% | 5%[59 µM] | 0%
COc1cc2c(cc1CCc1ccccc1)N([S+](=O)([O-])c1ccc3c(c1)CCO3)CC21CCN(C(C)=O)CC1 | nt | -9% | nt | nt | nt
Nc1c(C(=O)NCc2ccco2)c2nc3ccccc3nc2n1CCN1CCOCC1 | ? | -15% | -28% | 50µM* | 3%
O=C(c1c[nH]cc1-c1ccccc1)c1cccc2ccccc12 | 17% | 34% | 6% | 25µM* | -7%

Screening data from PubChem BioAssay.
